Experimental findings from PubChem BioAssay (NCATS) are described below.

Each structure is given as a SMILES string. Results filed as inconclusive are left out. Entries that show only a call come without a potency. The source made the active and inactive calls. Calls follow the shape of the dose curve; as a rule, active = well fitted inhibition curve with a large enough effect; inconclusive = small, poorly fitted or top-dose-only effect; inactive = flat fitted curve, though single readings scatter.
Potency is read from the fitted curve at half-maximal effect.

This assay has as its system CP203. The assay can be described thus: qHTS profiling for inhibitors of Plasmodium falciparum proliferation (AID 504749). Also: nearly all actives have a fitted effect of over 60% in size. The conditions noted are these: P. falciparum in erythrocytes, SYBR Green DNA, 72 h; series mostly up to 28.7 µM. The text has this: NIH National Institute of Allergy and Infectious Diseases [NIAID] NIH Chemical Genomics Center [NCGC] MLPCN Grant: None Assay Provider: Xinzhuan Su, NIAID NCGC Assay Overview: Plasmodium falciparum is a virulent malarial parasite that kills 1-2 million people worldwide each year. Transmitted by mosquitoes, the sporozoite form of the parasite enters the blood stream to infect hepatocytes, where they become merozoites that infect red blood cells (erythrocytes). Within erythrocytes, merozoites begin a […] cycle of growth and division, after which the parasite is released to infect new red blood cells. Gametocytes, which form within erythrocytes as well, circulate in the bloodstream and are ingested by the mosquito, thereby completing the life cycle. To profile malarial isolates for differential chemical responses and to identify inhibitors of malarial growth, an assay that measures P. falciparum growth and replication within erythrocytes was employed. This assay uses a DNA binding fluorescent dye (SYBR Green) to detect parasite DNA following cell lysis. Because mature erythrocytes lack DNA, only Plasmodium-derived DNA is detected.
NCGC Assay Protocol Summary: The SYBR Green viability assay was adapted from a method described previously (Plouffe et al., 2008). For screening 3 ul culture medium was dispensed into 1536 well black clear bottom plates (Aurora Biotechnologies) using a Multidrop Combi (Thermo Fisher Scientific Inc.), 23 nL compounds in DMSO were added by a pin tool (Kalypsys), and 5 ul of erythrocytes infected with P. falciparum (0.3% parasitemia, 2.5% hematocrit final concentration) were added. The plates were incubated at 37 C in a humidified incubator in 5% CO2 for 72 h, and 2 ul lysis buffer (20 mM Tris HCl, 10 mM EDTA, 0.16% saponin, 1.6% triton X, 10X SYBR Green I supplied as 10,000X […] by Invitrogen) was added to each well. The plates were mixed for 25 sec with gentle shaking and incubated overnight at room temperature in the dark. The following morning, fluorescence intensity at 485(14) nm excitation and 535(25) nm emission wavelengths was measured on an EnVision (Perkin Elmer) plate reader. Plate reads were normalized relative to the control inhibitor (0.29 uM artemisinin) and vehicle (DMSO) wells present on each plate and then corrected by an algorithm using vehicle-only control plates at the beginning and end of the compound plate stack.
(In general: Quantitative high-throughput screening tests each substance at several concentrations.)
For `N#CC(C#N)=Cc1ccc(O)c(O)c1`, the Potency result was “inactive”. For `c1ccc2c(c1)OCC(C1=NCCN1)O2` (stereo not given), the Potency entry is “inactive”. Under `O=C(NC(O)C(Cl)(Cl)Cl)NC(O)C(Cl)(Cl)Cl` (stereo not given) stands “inactive”; under `CC[N+](CC)(CC)CC`, “inactive”. Turning to `Nc1ccncc1`, the Potency entry was “inactive”.

As for `C=C1CC[C@@]2(O)[C@H]3Cc4ccc(O)c5c4[C@@]2(CCN3CC2CC2)[C@H]1O5`, the Potency result was “inactive”.

Take `Cc1ccc(S(=O)(=O)N[C@@H](CCCCN)C(=O)CCl)cc1`: the Potency result was “inactive”. The same measure for `CC[N+]1(C)CCCC(OC(=O)C(O)(c2ccccc2)c2ccccc2)C1` (stereo not given): “inactive”; for `Oc1cc(Cl)ccc1Oc1ccc(Cl)cc1Cl`: 15.1 µM (active); for `CC(=O)[C@H]1CC[C@H]2[C@@H]3CC[C@H]4C[C@](C)(O)CC[C@]4(C)[C@H]3CC[C@]12C`: “inactive”. Under `NCCc1cc(O)c(O)cc1O` stands “inactive”; under `Clc1ccc(COC(Cn2ccnc2)c2ccc(Cl)cc2Cl)cc1` (stereo not given), 4.26 µM (active).

With `CC(=O)[C@H]1CC[C@H]2[C@@H]3CC[C@H]4C[C@H](O)CC[C@]4(C)[C@H]3C(=O)C[C@]12C`, the Potency result was “inactive”. Under `CN1CCN(C(=O)O[C@H]2c3nccnc3C(=O)N2c2ccc(Cl)cn2)CC1` stands “inactive”; under `CN1C(=S)CN=C(c2ccccc2)c2cc(Cl)ccc21`, “inactive”; under `O=C(O)c1ccc2[nH]cc(CCCCN3CC=C(c4ccccc4)CC3)c2c1`, “inactive”. `FC(F)(F)c1cccc(C2=CCN(CCc3ccc4ccccc4c3)CC2)c1`: the Potency result is “inactive”.

For `O=C1NCN(c2ccccc2)C12CCN(CC1COc3ccccc3O1)CC2` (stereo not given), the Potency result is “inactive”. Under `Cc1ncc(CNC(=O)N(CCCl)N=O)c(N)n1` stands “inactive”; under `Fc1ccc(C(OCCN2CCN(CCCc3ccccc3)CC2)c2ccc(F)cc2)cc1`, 12 µM (active). The same measure for `CC[C@@H](CO)NC(=O)[C@@H]1C=C2c3cccc4[nH]cc(c34)C[C@H]2N(C)C1`: “inactive”; for `CCN(CC)CCOC(=O)C(O)(c1ccccc1)c1ccccc1`: “inactive”. Under `C=C(C)[C@H]1Cc2c(ccc3c2O[C@@H]2COc4cc(OC)c(OC)cc4[C@@H]2C3=O)O1` stands “inactive”; under `C#CCOC(C(=O)OCCN(C)C)(c1ccccc1)c1ccccc1`, “inactive”; under `N[C@@H](Cc1ccc(N(CCCl)CCCl)cc1)C(=O)O`, “inactive”. As to `OCCOc1ccccc1`, the Potency entry was “inactive”. In the case of `NP(N)(=O)NC(=O)c1ccc(F)cc1`, the Potency entry is “inactive”. Under `COc1ccccc1N1CCNCC1` stands “inactive”; under `CC1NCCOC1c1ccccc1` (stereo not given), “inactive”; under `CCCN1CCC[C@@H]2Cc3[nH]ncc3C[C@H]21`, “inactive”. With `Oc1ccc(Cl)cc1Cc1ccccc1`, the Potency was 16.9 µM (active). Under `NN=C(N)N` stands “inactive”.

As for `CCCC1CCCCN1` (stereo not given), the Potency result is “inactive”. The same measure for `CCOP(=S)(OCC)Oc1cc(C)nc(C(C)C)n1`: “inactive”; for `CC(=O)Nc1cc([As](=O)(O)O)ccc1O`: “inactive”; for `Cn1c(CCCC(=O)O)nc2cc(N(CCCl)CCCl)ccc21`: “inactive”. Under `COc1ccc(C(=O)c2c(C)n(CCN3CCOCC3)c3ccccc23)cc1` stands “inactive”; under `Oc1cccc2cccnc12`, “inactive”; under `CCOC(=O)C1(c2ccccc2)CCN(CCC(C#N)(c2ccccc2)c2ccccc2)CC1`, 4.78 µM (active). Under `Clc1cccc(N2CCNCC2)c1` stands “inactive”.
